Test results from PubChem BioAssay AID1117319 (Southern Research Institute, 2015).
Screen size: about 260,000 compounds; about 1,500 (0.58%) were called active. Not shown: some 5% with an inconclusive outcome.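 How the source made its calls: active means inhibition above a set limit at one or more doses, reproduced on every date tested; inconclusive means results disagree between test dates, or hit never tested in dose response; inactive means the rest.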 Not all results are given here. Results with a measured potency or affinity are listed apart.

molecular target: Virion infectivity factor (Human immunodeficiency virus type 1 group M subtype B (isolate BH10)) + Virion infectivity factor (Human immunodeficiency virus type 1 group M subtype B (isolate BRU/LAI)) + Virion infectivity factor (Human immunodeficiency virus type 1 group M subtype B (isolate PCV12)) + Virion infectivity factor (Human immunodeficiency virus type 1 group M subtype B (isolate HXB2)) + DNA dC->dU-editing enzyme APOBEC-3G (Homo sapiens) (UniProt P69720+P69721+P69722+P69723+Q9HC16); assay: inhibitors of Vif binding to APOBEC3G peptide, primary screen, biochemical, TR-FRET, GST-Vif 1-94, biotin-A3G peptide, dose response retest (AID 1117319); settings: hits give high values;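 further: Vif residues 1-94 fused to GST binding biotinylated APOBEC3G peptide 110-148; 0% = full assay without inhibitor and 100% = GST in place of GST-Vif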

inhibition, inactive:
COc1ccc(CCNC(=O)COC(=O)/C=C/c2ccc(OCC#N)c(OC)c2)cc1OC 5.39%
CC(=O)Nc1ccc(NC(=O)Cn2ccc([N+](=O)[O-])n2)cc1 11.7%
COc1cccc(C2CC(c3cccs3)=NN2C(=O)CSC2=NN3CCCC(=O)N=C3S2)c1OC (stereo not drawn) 0.81%
O=C(c1ccco1)N1CCN(Cc2cc(=O)c(OCc3cccc(F)c3)co2)CC1 -1.67%
S=c1nc(-c2ccccc2)oc2c1CCCC2 2.15%
O=[N+]([O-])c1ccc(-c2nc(=S)c3c(o2)CCCC3)cc1 0.66%
Cc1nc2oc3ccccc3c(=O)c2cc1C(=O)O -10.2%
Cc1ccc(C)c(N2CCN(S(=O)(=O)c3ccc4c(c3)CCC(=O)N4)CC2)c1 24.6%
COc1ccc(C(=O)COC(=O)CNC(=O)c2ccc(Cl)cc2Cl)c(OC)c1 3.17%
Cc1cc(C)cc(NC(=O)CSCc2cnn(-c3ccccc3)c2-n2cccc2)c1 -0.62%
CCOc1ccc(NC(=O)CSCc2cnn(-c3ccccc3)c2-n2cccc2)cc1 -1.2%
O=C(NCCn1ccc2ccccc21)C1CCCCC1 -2.31%
Cc1cc2ccccc2n1CCNC(=O)C1CCCC1 23.5%
CC(C)CC(=O)NCc1ccc2[nH]c3c(c2c1)CCCC3 5.99%
O=C(CCN1CCC(c2ccc(Cl)s2)=N1)c1ccc(Cl)s1 -2.16%
CC(=O)NCC(=O)NC(Cc1ccccc1)C(N)=O (stereo not drawn) 18.9%
COc1cc(/C=C(\C#N)C(=O)N2CCOCC2)cc(Br)c1O -3.89%
NC(=O)/C(=C\c1ccco1)NC(=O)c1ccco1 13.1%
CC(=C\C(=O)O)/C(=C/c1ccco1)C(=O)O 29.9%
Cc1ccc2sc(N(CCCN(C)C)C(=O)c3ccc(S(=O)(=O)N4CCOCC4)cc3)nc2c1C 7.87%
CCOc1ccccc1CNc1ccc(O)cc1 -1.14%
COc1cc(CNC(C)(C)CO)cc(Br)c1OCc1ccccc1 14.2%
O=C(O)c1ccc(CNCc2cccc(OCc3ccc(F)cc3)c2)cc1 -2.79%
Fc1cccc(COc2ccccc2CNc2ccccc2)c1 8.86%
C=CCOc1c(CNc2ccc(C(=O)O)cc2)cccc1OCC 5.17%
O=[N+]([O-])c1ccc(COc2cccc(CNc3ccc(F)cc3)c2)cc1 26.4%
CCOc1cc(CNc2ccccc2)cc(Br)c1OCc1ccc(F)cc1 -2.02%
CCOc1cccc(CNn2cnnc2)c1OCc1ccccc1Cl 3.09%
